# Screens (PubChem)
# BoNT F protease: BoNT/F light chain protease inhibitors, primary screen, biochemical, flow cytometry, MLPCN library. Multiplex microsphere protease cleavage assay. Botulinum neurotoxin type F light chain protease (Clostridium botulinum). inhibition, % at 10 µM. hit rate 0.22% among 360,000; in the data active means inhibition above about 35%, passing the limit was not always enough; inconclusive means no clear call, values can overlap the other calls; further: plate controls were buffer without enzyme for full effect and enzyme alone for no effect
# BoNT A protease: BoNT/A light chain protease inhibitors, primary screen, biochemical, flow cytometry, MLPCN library; hit rate 0.17% among 360,000; multiplex microsphere protease substrate cleavage; inhibition, % at 10 µM; AID 588499, 2011; further: plate controls were buffer without enzyme for full effect and enzyme alone for no effect
# Anthrax LF inh2: Bacillus anthracis LF protease inhibitors, primary screen, biochemical, multiplex microsphere, MLPCN library; multiplex microsphere protease cleavage assay; Lethal factor (Bacillus anthracis), P15917; hit rate 0.12% among 360,000; inhibition, % at 10 µM; AID 588501, 2011; further: plate controls were buffer without enzyme for full effect and enzyme alone for no effect
# SARS 3CLpro inh: SARS-CoV 3CLpro protease inhibitors, primary screen, biochemical, quenched FRET | Replicase polyprotein 1ab (Severe acute respiratory syndrome coronavirus), P0C6X7 | recombinant SARS-CoV 3CLpro, quenched FRET peptide cleavage | inhibition, % at 6 µM | hit rate 0.14% among 290,000; in the data active means inhibition above about 12%
# Bead autofluor: counter-screen for toxin protease inhibitors: compound fluorescence | fluorescence intensity (concentration not given with the values) | compound autofluorescence counterscreen, microsphere flow cytometry; stronger effect = higher value | hit rate 3.1% among 360,000; in the data active means fluorescence intensity above about 16000; inconclusive means no clear call, values can overlap the other calls
# CCHFV vOTU inh: CCHFV vOTU protease inhibitors, primary screen, biochemical, Pep-AMC substrate, fluorescence; inhibition, % at 11.5 µM; hit rate 0.55% among 370,000; in the data active means inhibition above about 30%; further: 0% = vehicle wells with enzyme and 100% = no enzyme wells
# * = called active by the depositor; ? = inconclusive; . = not tested or not shown. Compounds with a hit are over-represented: about 3.9% of the library has one in this group of screens. Unless noted, no stated cut-off is given here; in the data, active means inhibition above about 30%; inconclusive means no clear call, values can overlap the other calls; inactive means below that.
SMILES,BoNT F protease,BoNT A protease,Anthrax LF inh2,SARS 3CLpro inh,Bead autofluor,CCHFV vOTU inh
COC(=O)C1CN(CC(C)C)CCS(=O)(=O)N1Cc1ccc(Cl)cc1 (stereo unspecified),.,.,.,.,.,11
O=C(Cc1ccccc1)N1CCN(C(=O)c2cccs2)CC1,-3,0,-2,-4,2577,20
CCOC(=O)c1c(-c2cccs2)csc1NC(=O)CN(CC)CC,-1,-2,-6,5,22950*,22
O=C1c2cccc(NCCCNCCO)c2C(=O)c2cccc(NCCCNCCO)c21,-102,30*,-56,.,2093,22
CCOC(=O)C(Cc1c(F)cccc1F)(NC(C)=O)C(=O)OCC,1,0,-5,1,21936*,-7
O=C(NC1CCCC1)C1c2ccccc2C(=O)N1C1CCCCC1 (stereo unspecified),1,2,0,-6,19915*,20
CCOC(=O)Cn1cc(CN2C(C(=O)OC)CN(Cc3ccc(F)cc3)CCS2(=O)=O)nn1 (stereo unspecified),.,.,.,.,.,-6
CCOc1ccc(-n2c(SCc3nc4ccccc4[nH]3)nnc2-c2cccc(Cl)c2)cc1,.,.,.,.,.,9
CN(Cc1ccccc1)S(=O)(=O)c1cccc(C(=O)OCc2cccc([N+](=O)[O-])c2)c1,.,.,.,.,.,-4
CCOc1ccc(-n2c(COc3ccc(C)cc3)nnc2SCC(=O)Nc2ccc(F)c(F)c2)cc1,.,.,.,.,.,17
CCC(=O)c1cn(Cc2ccccc2C#N)c2ccccc12,-1,-2,0,0,23775*,-2
COC(=O)c1cccc(NC(=O)/C(=C\c2ccccc2)NC(=O)c2ccccc2Cl)c1,-1,0,-5,7,9655,0
Cc1ccc(-c2nc(C3CCCN(S(=O)(=O)c4ccc(Cl)s4)C3)no2)cc1 (stereo unspecified),.,.,.,.,.,1
COC(=O)c1scc(C)c1N/N=C(\C)c1ccc(F)cc1,-11,?,-10,1,23635*,16
N=c1c(C(=O)NCCc2ccccc2)cc2c(=O)n3ccccc3nc2n1Cc1ccco1,8,3,11,4,3691,-21
CCOC(=O)c1nn(-c2ccc(C)cc2)c(=O)cc1OCC(=O)Nc1cccc(OC)c1,.,.,.,.,.,-4
COC(=O)c1c(NC(=O)CCCC(=O)O)sc2c1CCC2,1,-1,0,-1,22669*,-6
COc1nc(-c2ccc(C)cc2)ccc1-c1noc(-c2cccnc2)n1,-2,1,0,.,3859,-1
Cc1ccccc1NC(=O)Cc1nc(CSc2nnc(C3CCCCC3)n2N)cs1,0,1,-1,4,22506*,-5
Cc1nn(Cc2ccccc2)c(C)c1NC(=O)c1cc(-c2ccco2)on1,0,2,2,-2,20385*,7
CCCN(CCC)C(=O)CSc1nc2ccsc2c(=O)n1NC(=O)c1ccccc1,?,2,-3,-3,?,3
O=C(CSc1nc2ccccc2c(=O)[nH]1)Nc1ccc(S(=O)(=O)N2CCCC2)cc1,-3,?,1,3,16902*,-7
CC(c1cc(F)ccc1O)c1c[nH]c2ccccc12 (stereo unspecified),.,.,.,.,.,7
NC(=O)CSc1nnc(-c2ccc(S(=O)(=O)N3CCOCC3)cc2)n1CC1CCCO1 (stereo unspecified),3,1,-6,-5,22288*,-3
O=C(Nc1cccc(Cl)c1)NN(c1ccccc1)C1CCS(=O)(=O)C1 (stereo unspecified),.,.,.,.,.,9
COC(=O)c1c(C(=O)OC)c2n(c1C)Cc1ccccc1C2,0,-1,-3,-5,22637*,-1
CCN(CC)S(=O)(=O)c1ccc(NC(=O)c2ccccc2N(C)S(C)(=O)=O)cc1,3,?,-7,-4,21922*,2
CC(=O)C1(C(=O)NC2CCCC2)CC(c2ccccn2)=NO1 (stereo unspecified),.,.,.,.,.,-11
Oc1cc2c(cc1CN1CCN(c3ccccc3)CC1)CCC2,-42,-3,-11,3,3386,-10
COc1ccc(C(C)=O)cc1CSc1nnc(-c2ccccc2O)n1-c1ccccc1,-2,1,-2,3,19750*,1
